Hit rate of the full screen: of about 17,000 compounds, about 260 (1.5%) were called active.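 The calls were made as follows: active = spot fluorescence over background with P-value below 7% in all four replicate spots, showing protein binding; inactive = the rest.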 The sample as a whole holds a higher share of actives than the screen did.

For this test, the target named is Myc proto-oncogene protein (Homo sapiens) (UniProt P01106). The experiment in a line: small molecules binding His-tagged c-Myc – biochemical, small molecule microarray, anti-His fluorescence, primary screen (AID 624141).
Chain of Myc proto-oncogene protein (Homo sapiens) (P01106 whole entry, looked up): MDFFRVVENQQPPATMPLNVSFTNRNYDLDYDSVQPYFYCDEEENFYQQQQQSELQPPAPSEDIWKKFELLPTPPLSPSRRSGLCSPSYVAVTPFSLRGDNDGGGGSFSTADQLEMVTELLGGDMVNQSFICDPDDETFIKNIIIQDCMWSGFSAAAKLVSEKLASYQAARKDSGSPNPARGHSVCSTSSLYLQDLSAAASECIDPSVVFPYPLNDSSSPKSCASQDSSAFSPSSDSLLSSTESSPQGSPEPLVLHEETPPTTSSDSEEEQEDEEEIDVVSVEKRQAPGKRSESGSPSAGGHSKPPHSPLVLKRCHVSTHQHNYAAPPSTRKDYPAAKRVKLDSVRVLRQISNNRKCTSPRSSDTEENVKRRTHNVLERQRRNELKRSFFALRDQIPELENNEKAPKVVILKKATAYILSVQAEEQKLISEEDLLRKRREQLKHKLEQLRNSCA
As to `CN[C@@H]1C[C@H]2O[C@@](C)([C@@H]1OC)n1c3ccccc3c3c4c(c5c6ccccc6n2c5c31)C(=O)NC4`, the outcome was inactive.

For `c1cncc(CNCCc2c[nH]c3ccccc23)c1`, the result was active.

On to `COc1ccc2[nH]cc(CCNCc3ccc(Br)cc3)c2c1`, for which the call was inactive.

`C[C@H](CO)N1C[C@H](C)[C@H](CN(C)C(=O)Oc2ccc3ccccc3c2)OCc2cnnn2CCCC1=O`: the result was inactive.

Take `c1ccc(CCCCN2CCC(c3ccccc3)CC2)cc1`: the compound was classed as inactive.

(Values after PubChem BioAssay AID624141 (Broad Institute, 2012).)
